# Laboratory results taken from the supplement of paper PMC3334620.
# Over roughly 33,000 sequences, “E-score (-0.5 to 0.5)” has its median near -0.017; the highest 2% begin near 0.3. Only a selection was taken, and the highest values are over-represented in it overall.
# Target: T1, Sut1 (UniProt P53032)
# T1 sequence: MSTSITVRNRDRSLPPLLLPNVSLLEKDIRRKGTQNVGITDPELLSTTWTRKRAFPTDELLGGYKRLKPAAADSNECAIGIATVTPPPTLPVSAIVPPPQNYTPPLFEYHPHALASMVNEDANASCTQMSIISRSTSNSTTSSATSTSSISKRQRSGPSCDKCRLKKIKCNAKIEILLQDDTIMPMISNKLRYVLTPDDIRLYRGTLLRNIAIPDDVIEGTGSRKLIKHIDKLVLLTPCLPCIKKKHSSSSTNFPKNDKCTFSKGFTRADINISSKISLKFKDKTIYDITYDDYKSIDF
# Test: PBM E-score (8-mer binding enrichment) (E-score (-0.5 to 0.5)); higher = stronger / more preferred TF binding
# Settings: protein concentration: 200 nM; construct: GST-full length
# Protocol: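 Universal 'all 10-mer' protein binding microarrays (Agilent AMADID 015681) probed with GST-tagged S. cerevisiae TFs (full-length or DBD) made by in vitro transcription/translation (PURExpress), about 100-200 nM. Bound TF was detected with fluorescent anti-GST. Each ungapped 8-mer (which stands for itself and its reverse complement) is scored by the PBM enrichment score (E-score), a modified Wilcoxon-Mann-Whitney statistic from -0.5 to +0.5, computed with the Universal PBM Analysis Suite. Scale: above 0.35 generally sequence-specific binding.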
row,Sequence,PBM E-score
1,AATCCGCT,-0.0383
2,ATTCCGTA,0.296
3,TGATTTAA,0.3
4,AGGTCGGC,-0.131
5,CTCCGTTC,0.32
6,AGCTCTAC,-0.325
7,AGGTGTGG,-0.0561
8,GTTTCAAA,0.212
9,AATCCGCG,-0.103
10,GGGATACA,-0.064
11,ATTACTCA,0.162
12,CTCGGAAA,0.19
13,GTTCCAGA,-0.0427
14,CCAAAAGG,-0.0868
15,ACCGTGAA,0.00123
16,AGAGTAGA,0.163
17,CGAACTCC,0.391
18,GACTTATC,-0.0236
19,CCACTTTA,0.0316
20,AGTCTCCC,-0.0841
21,CCCCCGGG,-0.174
22,AGGTCCGA,0.457
23,ACAAATAC,0.205
24,ACCTTCGC,-0.0159
25,AGAAATGG,-0.012
26,ATTGTCCA,-0.0211

row,Sequence,PBM E-score
1,TATTCCCA,0.139
2,CATAATAA,0.131
3,CGTCAACG,0.0766
4,ATATAAAA,0.205
5,GTCCTAGA,-0.141
6,AATGATAA,0.299
7,CCCCGGAG,0.454
8,CCAAGGGG,-0.143
9,CAAGTCAC,-0.0175
10,GCCCGAAA,0.111
11,AAGGTCCA,-0.135
12,CGGCCTGC,-0.186
13,TATATACA,0.316
14,AGCCGTGA,-0.0248
15,ACCGGCAA,-0.198
16,TCAAAGGA,-0.0285
17,CCAAGAAA,0.241
18,GCCGGCGC,0.089
19,TGATATAA,0.222
20,AAAGGGTA,-0.054
21,CTATATAA,0.158
22,GTGGATTA,0.0983
23,ATTTTCCC,-0.105
24,ATAACGGC,0.00713
25,CGAAAACC,0.0693
26,ATCTCCCG,-0.0416

row,Sequence,PBM E-score
1,CAGTTGAA,-0.00817
2,ACACTTCA,0.0715
3,CAGCGGGG,-0.149
4,ATTTCGAC,0.0327
5,ACGGAGCG,0.2
6,CATCTGAA,0.0794
7,CCAAGTTC,-0.107
8,ACAGTCCG,0.312
9,AAGTCGGA,0.226
10,AACTCGCT,0.0435
11,AATTGAAC,0.0105
12,AGCAAATC,0.142
13,ATAATTTG,0.249
14,TCGGAGAA,0.436
15,AGAATACA,0.117
16,CAATCTAG,-0.0129
17,CCCCGAGC,0.163
18,ACCGGAAA,0.268
19,GCATTAAA,0.0763
20,GCAGAGGA,-0.102
21,TAATCGTA,0.0634
22,CCTCAAGA,-0.113
23,TTCATGAA,0.00239
24,AACGGACA,0.24
25,ACAGTGTC,-0.114
26,CAAACTCA,0.0357

row,Sequence,PBM E-score
1,AATCGGCC,-0.109
2,GGGGGCAA,-0.211
3,GAGAAGGA,-0.0992
4,ACGGACAT,0.404
5,ATTCTATA,0.16
6,TCATTCCA,0.0304
7,CTTCCGGC,0.0877
8,CAGCCTGC,-0.224
9,GTTTAACA,-0.00835
10,CACCGAAC,-0.0118
11,AGGACTCC,0.129
12,AGTCCTGC,-0.19
13,ATTGACCG,0.0305
14,AACTTGCG,-0.0193
15,CCCGTGCC,-0.126
16,GACCCCGA,0.0897
17,ACTTCGGA,0.397
18,AATCACGT,-0.0474
19,ATGTAATA,0.307
20,CATCTAAA,0.0229
21,ACTCGGTC,-0.072
22,AGGTCTAT,-0.0267
23,AATTTAAG,0.218
24,CACTAATA,0.213
25,AAGTGTCC,0.0158
26,AGACTTAA,-0.137

row,Sequence,PBM E-score
1,AGCTCCAA,0.0776
2,ACATACTG,0.0299
3,CAGACGAA,0.298
4,CCTATAAA,-0.0583
5,ACTCCTAG,-0.0737
6,CGGAAATA,0.337
7,AACCTTGA,0.116
8,CGGAGCTC,0.414
9,CTGCCAAA,-0.0297
10,ACAGAACG,-0.0202
11,AGTCGGAG,0.316
12,AGAACTAC,0.0481
13,GCAACGGC,-0.0987
14,GAACTTTA,0.145
15,AACTTAAG,0.132
16,GCCCATGA,-0.222
17,CCCGAAGG,-0.0908
18,CCCGGATA,0.123
19,CTGAGCTC,0.119
20,GCGGAGGA,-0.161
21,GATAATAA,0.234
22,AAACTGAA,0.171
23,GTCCGAAC,0.397
24,GCCGAACA,0.126
25,TCACGGAA,0.238
26,AGAAACCT,0.149

row,Sequence,PBM E-score
1,ACCAACCC,-0.212
2,AATCCCAG,0.0474
3,AACCAGCT,-0.0518
4,GGAAGAGA,0.0239
5,AATAATAG,0.157
6,CTGCAAGA,-0.136
7,CATAACAA,0.179
8,ACTATAAA,0.321
9,CCGACAAG,0.115
10,AATAAGGG,-0.0871
11,AAAACTAT,0.231
12,GTTCCGCA,0.0832
13,ATGTGGGG,-0.203
14,AAATGATA,0.337
15,TATGATAA,0.233
16,AGAATGTC,-0.0101
17,TCATACAA,0.304
18,GGAAGCCC,-0.0417
19,ATTTCAGC,0.137
20,ATATCCAA,0.158
21,ATCTCCGG,0.478
22,AGTCAAAC,-0.135
23,CTATTTAA,0.188
24,AGTACGGA,0.374
25,CACCCCGG,0.0471
26,GATACGGC,-0.104

row,Sequence,PBM E-score
1,CATAACAC,0.0299
2,GCTTTGAA,-0.00621
3,AATATACA,0.29
4,ATCCATTA,0.076
5,AGTCCAGA,0.0785
6,CTCCGACC,0.391
7,CGACTCCG,0.47
8,CACGGAGA,0.355
9,CACCGACC,-0.226
10,CTGCTATC,0.134
11,AACTATCT,0.0634
12,AAATTTAA,0.318
13,CGCTGTAA,0.00093
14,CATTCTGA,0.00217
15,ATTGCTGA,-0.0342
16,AAACTCCT,0.016
17,AGTATAAA,0.302
18,ACGGAGAG,0.247
19,GGCCGGAC,0.302
20,AAGATGGC,-0.0118
21,CTATAACA,0.0773
22,AGTCCGCG,0.435
23,AGAAATTC,0.126
24,CAGTCAAA,0.0987
25,CAGAAGAC,-0.17
26,TAACGGAA,0.309

row,Sequence,PBM E-score
1,CAGGTCAC,-0.398
2,AGTCCGAA,0.49
3,AAATAACT,0.228
4,CGCGACAC,0.0583
5,AATAATAA,0.304
6,GGCACTCA,-0.374
7,ACTTATAC,0.264
8,CTCTCGGC,-0.0324
9,AAGAACTT,0.183
10,GACCGTAA,-0.0628
11,AACCGGAG,0.43
12,TAATTTAA,0.283
13,AAGCATTC,0.0319
14,CAGTCCCG,-0.0578
15,TGTCCGAA,0.428
16,ATCCGGAA,0.303
17,CCCGGGAA,-0.03
18,AATTCCAT,0.0698
19,CTTCCGGA,0.347
20,CAGCTCCC,-0.181
21,AGAGAGTA,-0.0447
22,GAAACAAC,0.107
23,ACTAAAAG,0.214
24,AAAATGAC,0.157
25,CGGAGTGA,0.451
26,AACGCTGT,-0.0573

row,Sequence,PBM E-score
1,CTCCCTCC,-0.2
2,AAAGTTTA,0.203
3,CTTCTCTC,-0.0216
4,AAAAACAA,0.316
5,ATCCGAAC,0.213
6,ATTCTACC,0.0903
7,AAGAAATA,0.177
8,TCCGTAGA,0.361
9,CATTATAA,0.126
10,AAATTTAG,0.254
11,CCGGAGTA,0.49
12,GAATCGGA,0.376
13,CGGCTCAG,-0.117
14,AGTGGATG,-0.0759
15,AGGGGCCG,-0.272
16,TAAACGGA,0.321
17,GATAAAAA,0.263
18,GCCCGGAC,0.328
19,GAGACCCC,-0.146
